Laboratory results reported in PubChem BioAssay AID1159580 (chemical genetic matrix, 2015).
In all, about 5,500 compounds went through this assay and about 2,000 (36%) were called active. About 18% were inconclusive and are not listed. Cut-off read from the data, not from the text of the source: active = normalized growth mostly below about 0.91 (no sharp cut-off); inconclusive = no clear call, values can overlap the other calls; inactive = mostly above about 0.92. Some of the results follow.

Assay: chemical genetic growth profiling, strain panel (AID 1159580);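 note: tested at 20 µM; growth read once vehicle control cultures reached saturation at 30 °C; 1 = growth at the plate median or of vehicle wells; lower values mean less growth of the strain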
Details: growth OD

Measured: normalized growth

Nc1ncn([C@@H]2O[C@H](CO)[C@@H](O)[C@H]2O)c(=O)n1
inactive: S. cerevisiae deletion strains, locus YJR066W, strain TOR1, active compounds read low 0.948 | S. cerevisiae deletion strains, locus YKL009W, strain mrt4, active compounds read low 1 | S. cerevisiae deletion strains, locus YKL068W, active compounds read low 0.997 | S. cerevisiae deletion strains, locus YKL085W, strain MDH1 (second series), active compounds read low 0.989 | S. cerevisiae deletion strains, locus YKL085W, strain MDH1, active compounds read low 0.989 | S. cerevisiae deletion strains, locus YKL160W, strain elf1, active compounds read low 0.99 | S. cerevisiae deletion strains, locus YKL190W, strain CNB1, active compounds read low 1.01 | S. cerevisiae deletion strains, locus YKR001C, strain vps1, active compounds read low 1.02 | S. cerevisiae deletion strains, locus YKR026C, strain gcn3, active compounds read low 1.07 | S. cerevisiae deletion strains, locus YKR091W, strain srl3, active compounds read low 0.967 | S. cerevisiae deletion strains, locus YLL001W, strain dnm1, active compounds read low 0.952 | S. cerevisiae deletion strains, locus YLL026W, active compounds read low 0.997 | S. cerevisiae deletion strains, locus YLL041C, strain sdh2, active compounds read low 0.989 | S. cerevisiae deletion strains, locus YLR027C, strain aat2, active compounds read low 0.985 | S. cerevisiae deletion strains, locus YLR039C, strain RIC1, active compounds read low 1.01 | S. cerevisiae deletion strains, locus YLR058C, strain SHM2, active compounds read low 1.02 | S. cerevisiae deletion strains, locus YLR102C, strain apc9, active compounds read low 0.993 | S. cerevisiae deletion strains, locus YLR113W, strain HOG1, active compounds read low 0.951 | S. cerevisiae deletion strains, locus YLR221C, strain rsa3, active compounds read low 1.01 | S. cerevisiae deletion strains, locus YLR258W, strain gsy2, active compounds read low 0.992 | S. cerevisiae deletion strains, locus YLR262C, strain YPT6 (second series), active compounds read low 0.955 | S. cerevisiae deletion strains, locus YLR262C, strain YPT6, active compounds read low 1.06 | S. cerevisiae deletion strains, locus YLR268W, strain sec22, active compounds read low 0.99 | S. cerevisiae deletion strains, locus YLR320W, strain mms22, active compounds read low 1 | S. cerevisiae deletion strains, locus YLR330W, strain CHS5, active compounds read low 1 | S. cerevisiae deletion strains, locus YLR342W, strain FKS1 (second series), active compounds read low 1 | S. cerevisiae deletion strains, locus YLR342W, strain FKS1, active compounds read low 0.932 | S. cerevisiae deletion strains, locus YLR357W, strain rsc2, active compounds read low 1.01 | S. cerevisiae deletion strains, locus YLR370C, strain arc18, active compounds read low 0.985 | S. cerevisiae deletion strains, locus YLR371W, strain rom2, active compounds read low 0.994 | S. cerevisiae deletion strains, locus YLR384C, strain iki3, active compounds read low 0.974 | S. cerevisiae deletion strains, locus YLR418C, strain cdc73, active compounds read low 0.973 | S. cerevisiae deletion strains, locus YML016C, strain PPZ1, active compounds read low 1.01 | S. cerevisiae deletion strains, locus YML032C, strain rad52, active compounds read low 0.998 | S. cerevisiae deletion strains, locus YML120C, strain ndi1, active compounds read low 0.986 | S. cerevisiae deletion strains, locus YML124C, strain tub3, active compounds read low 1 | S. cerevisiae deletion strains, locus YMR058W, strain fet3, active compounds read low 0.989 | S. cerevisiae deletion strains, locus YMR078C, strain ctf18, active compounds read low 0.992 | S. cerevisiae deletion strains, locus YMR125W, strain sto1, active compounds read low 0.962 | S. cerevisiae deletion strains, locus YMR129W, active compounds read low 0.996 | S. cerevisiae deletion strains, locus YMR205C, strain PFK2, active compounds read low 0.967 | S. cerevisiae deletion strains, locus YMR223W, strain ubp8, active compounds read low 0.989 | S. cerevisiae deletion strains, locus YMR231W, strain pep5, active compounds read low 0.985 | S. cerevisiae deletion strains, locus YMR307W, strain GAS1, active compounds read low 0.982 | S. cerevisiae deletion strains, locus YNL067W, strain RPL9B, active compounds read low 1.02 | S. cerevisiae deletion strains, locus YNL071W, strain lat1, active compounds read low 1.01 | S. cerevisiae deletion strains, locus YNL153C, strain GIM3, active compounds read low 1.04 | S. cerevisiae deletion strains, locus YNL183C, strain NPR1, active compounds read low 0.935 | S. cerevisiae deletion strains, locus YNL209W, strain ssb2, active compounds read low 0.997 | S. cerevisiae deletion strains, locus YNL233W, strain BNI4, active compounds read low 1.03 | S. cerevisiae deletion strains, locus YNL248C, strain rpa49, active compounds read low 0.951 | S. cerevisiae deletion strains, locus YNL250W, strain rad50, active compounds read low 1.01 | S. cerevisiae deletion strains, locus YNL271C, strain bni1, active compounds read low 1 | S. cerevisiae deletion strains, locus YNL298W, strain CLA4, active compounds read low 1 | S. cerevisiae deletion strains, locus YNL307C, strain MCK1, active compounds read low 0.998 | S. cerevisiae deletion strains, locus YNL322C, strain KRE1 (second series), active compounds read low 0.978 | S. cerevisiae deletion strains, locus YNL322C, strain KRE1, active compounds read low 1.01 | S. cerevisiae deletion strains, locus YNR049C, strain mso1, active compounds read low 0.968 | S. cerevisiae deletion strains, locus YNR052C, strain pop2, active compounds read low 0.993 | S. cerevisiae deletion strains, locus YOL006C, strain TOP1, active compounds read low 1.07 | S. cerevisiae deletion strains, locus YOL012C, strain htz1 0.991 | S. cerevisiae deletion strains, locus YOL147C, strain pex11, active compounds read low 1 | S. cerevisiae deletion strains, locus YOR001W, strain rrp6, active compounds read low 0.976 | S. cerevisiae deletion strains, locus YOR061W, strain CKA2, active compounds read low 1.02 | S. cerevisiae deletion strains, locus YOR069W, strain VPS5, active compounds read low 1.01 | S. cerevisiae deletion strains, locus YOR070C, strain gyp1, active compounds read low 0.99 | S. cerevisiae deletion strains, locus YOR080W, strain dia2, active compounds read low 0.967 | S. cerevisiae deletion strains, locus YOR083W, strain WHI5, active compounds read low 0.968 | S. cerevisiae deletion strains, locus YOR106W, strain vam3, active compounds read low 0.959 | S. cerevisiae deletion strains, locus YOR136W, strain idh2, active compounds read low 1 | S. cerevisiae deletion strains, locus YOR144C, strain elg1, active compounds read low 0.99 | S. cerevisiae deletion strains, locus YOR184W, strain ser1, active compounds read low 0.996 | S. cerevisiae deletion strains, locus YOR231W, strain MKK1, active compounds read low 0.974 | S. cerevisiae deletion strains, locus YOR265W, strain rbl2, active compounds read low 0.989 | S. cerevisiae deletion strains, locus YOR270C, strain vph1, active compounds read low 0.958 | S. cerevisiae deletion strains, locus YOR290C, strain snf2, active compounds read low 1.01 | S. cerevisiae deletion strains, locus YOR316C, strain cot1, active compounds read low 0.997 | S. cerevisiae deletion strains, locus YPL051W, strain arl3, active compounds read low 0.992 | S. cerevisiae deletion strains, locus YPL078C, strain atp4, active compounds read low 0.958 | S. cerevisiae deletion strains, locus YPL106C, strain sse1, active compounds read low 0.978 | S. cerevisiae deletion strains, locus YPL240C, strain hsp82, active compounds read low 0.986 | S. cerevisiae deletion strains, locus YPL241C, strain CIN2, active compounds read low 1.01 | S. cerevisiae deletion strains, locus YPL256C, strain CLN2, active compounds read low 0.975 | S. cerevisiae deletion strains, locus YPR119W, strain clb2, active compounds read low 0.99 | S. cerevisiae deletion strains, locus YPR141C, strain kar3, active compounds read low 0.99 | S. cerevisiae deletion strains, locus YPR163C, strain tif3, active compounds read low 0.998 | S. cerevisiae deletion strains, locus YPR167C, strain met16, active compounds read low 0.994 | S. cerevisiae deletion strains, strain wtn01, active compounds read low 1.01 | S. cerevisiae strains, strain wild type, active compounds read low 1.01
